Among all 5,500 compounds or so, about 2,000 (36%) were called active. Not shown: some 18% with an inconclusive outcome. Rule as the data show it: active = normalized growth mostly below about 0.91 (no sharp cut-off); inconclusive = no clear call, values can overlap the other calls; inactive = mostly above about 0.92. The list shows a part of the results.
Assay: chemical genetic growth profiling, strain panel (AID 1159580);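 also: tested at 20 µM; growth read once vehicle control cultures reached saturation at 30 °C; 1 = growth at the plate median or of vehicle wells; lower values mean less growth of the strain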
Conditions: growth OD

Measured: normalized growth

Nc1ncnc2nc[nH]c12
inactive: S. cerevisiae deletion strains, locus YJR066W, strain TOR1, active compounds read low 0.966 | S. cerevisiae deletion strains, locus YKL009W, strain mrt4, active compounds read low 0.942 | S. cerevisiae deletion strains, locus YKL068W, active compounds read low 1.03 | S. cerevisiae deletion strains, locus YKL085W, strain MDH1 (second series), active compounds read low 1.01 | S. cerevisiae deletion strains, locus YKL085W, strain MDH1, active compounds read low 1.01 | S. cerevisiae deletion strains, locus YKL160W, strain elf1, active compounds read low 0.995 | S. cerevisiae deletion strains, locus YKR026C, strain gcn3, active compounds read low 0.996 | S. cerevisiae deletion strains, locus YKR091W, strain srl3, active compounds read low 0.99 | S. cerevisiae deletion strains, locus YLL001W, strain dnm1, active compounds read low 0.965 | S. cerevisiae deletion strains, locus YLL026W, active compounds read low 0.994 | S. cerevisiae deletion strains, locus YLL041C, strain sdh2, active compounds read low 0.991 | S. cerevisiae deletion strains, locus YLR027C, strain aat2, active compounds read low 0.997 | S. cerevisiae deletion strains, locus YLR058C, strain SHM2, active compounds read low 0.908 | S. cerevisiae deletion strains, locus YLR102C, strain apc9, active compounds read low 0.997 | S. cerevisiae deletion strains, locus YLR113W, strain HOG1, active compounds read low 1.04 | S. cerevisiae deletion strains, locus YLR221C, strain rsa3, active compounds read low 0.964 | S. cerevisiae deletion strains, locus YLR258W, strain gsy2, active compounds read low 0.985 | S. cerevisiae deletion strains, locus YLR262C, strain YPT6 (second series), active compounds read low 1.01 | S. cerevisiae deletion strains, locus YLR320W, strain mms22, active compounds read low 0.973 | S. cerevisiae deletion strains, locus YLR342W, strain FKS1 (second series), active compounds read low 0.864 | S. cerevisiae deletion strains, locus YLR342W, strain FKS1, active compounds read low 0.983 | S. cerevisiae deletion strains, locus YLR357W, strain rsc2, active compounds read low 0.972 | S. cerevisiae deletion strains, locus YLR370C, strain arc18, active compounds read low 0.983 | S. cerevisiae deletion strains, locus YLR371W, strain rom2, active compounds read low 0.985 | S. cerevisiae deletion strains, locus YLR384C, strain iki3, active compounds read low 0.987 | S. cerevisiae deletion strains, locus YML016C, strain PPZ1, active compounds read low 1.04 | S. cerevisiae deletion strains, locus YML032C, strain rad52, active compounds read low 0.972 | S. cerevisiae deletion strains, locus YML120C, strain ndi1, active compounds read low 0.97 | S. cerevisiae deletion strains, locus YML124C, strain tub3, active compounds read low 1 | S. cerevisiae deletion strains, locus YMR058W, strain fet3, active compounds read low 0.994 | S. cerevisiae deletion strains, locus YMR078C, strain ctf18, active compounds read low 0.988 | S. cerevisiae deletion strains, locus YMR125W, strain sto1, active compounds read low 0.978 | S. cerevisiae deletion strains, locus YMR129W, active compounds read low 0.979 | S. cerevisiae deletion strains, locus YMR205C, strain PFK2, active compounds read low 0.968 | S. cerevisiae deletion strains, locus YMR231W, strain pep5, active compounds read low 0.991 | S. cerevisiae deletion strains, locus YMR263W, strain SAP30, active compounds read low 0.932 | S. cerevisiae deletion strains, locus YMR307W, strain GAS1, active compounds read low 1.18 | S. cerevisiae deletion strains, locus YNL067W, strain RPL9B, active compounds read low 0.945 | S. cerevisiae deletion strains, locus YNL071W, strain lat1, active compounds read low 0.988 | S. cerevisiae deletion strains, locus YNL128W, strain TEP1, active compounds read low 0.955 | S. cerevisiae deletion strains, locus YNL183C, strain NPR1, active compounds read low 0.97 | S. cerevisiae deletion strains, locus YNL209W, strain ssb2, active compounds read low 0.984 | S. cerevisiae deletion strains, locus YNL248C, strain rpa49, active compounds read low 0.982 | S. cerevisiae deletion strains, locus YNL250W, strain rad50, active compounds read low 1.01 | S. cerevisiae deletion strains, locus YNL271C, strain bni1, active compounds read low 0.956 | S. cerevisiae deletion strains, locus YNL298W, strain CLA4, active compounds read low 0.956 | S. cerevisiae deletion strains, locus YNL322C, strain KRE1 (second series), active compounds read low 0.982 | S. cerevisiae deletion strains, locus YNL322C, strain KRE1, active compounds read low 0.97 | S. cerevisiae deletion strains, locus YNR049C, strain mso1, active compounds read low 0.982 | S. cerevisiae deletion strains, locus YNR052C, strain pop2, active compounds read low 0.954 | S. cerevisiae deletion strains, locus YOL006C, strain TOP1, active compounds read low 0.783 | S. cerevisiae deletion strains, locus YOL012C, strain htz1 0.719 | S. cerevisiae deletion strains, locus YOR001W, strain rrp6, active compounds read low 1 | S. cerevisiae deletion strains, locus YOR061W, strain CKA2, active compounds read low 0.995 | S. cerevisiae deletion strains, locus YOR069W, strain VPS5, active compounds read low 0.971 | S. cerevisiae deletion strains, locus YOR070C, strain gyp1, active compounds read low 0.981 | S. cerevisiae deletion strains, locus YOR080W, strain dia2, active compounds read low 0.997 | S. cerevisiae deletion strains, locus YOR083W, strain WHI5, active compounds read low 0.981 | S. cerevisiae deletion strains, locus YOR106W, strain vam3, active compounds read low 0.953 | S. cerevisiae deletion strains, locus YOR136W, strain idh2, active compounds read low 0.968 | S. cerevisiae deletion strains, locus YOR231W, strain MKK1, active compounds read low 1.01 | S. cerevisiae deletion strains, locus YOR265W, strain rbl2, active compounds read low 0.987 | S. cerevisiae deletion strains, locus YOR270C, strain vph1, active compounds read low 0.972 | S. cerevisiae deletion strains, locus YOR290C, strain snf2, active compounds read low 0.971 | S. cerevisiae deletion strains, locus YOR316C, strain cot1, active compounds read low 0.995 | S. cerevisiae deletion strains, locus YPL051W, strain arl3, active compounds read low 0.99 | S. cerevisiae deletion strains, locus YPL055C, strain LGE1, active compounds read low 0.796 | S. cerevisiae deletion strains, locus YPL078C, strain atp4, active compounds read low 0.983 | S. cerevisiae deletion strains, locus YPL106C, strain sse1, active compounds read low 0.973 | S. cerevisiae deletion strains, locus YPL240C, strain hsp82, active compounds read low 0.993 | S. cerevisiae deletion strains, locus YPL241C, strain CIN2, active compounds read low 1.01 | S. cerevisiae deletion strains, locus YPL256C, strain CLN2, active compounds read low 1.06 | S. cerevisiae deletion strains, locus YPR119W, strain clb2, active compounds read low 0.987 | S. cerevisiae deletion strains, locus YPR141C, strain kar3, active compounds read low 1.02 | S. cerevisiae deletion strains, locus YPR167C, strain met16, active compounds read low 0.976
active: S. cerevisiae deletion strains, locus YKR001C, strain vps1, active compounds read low 0.319 | S. cerevisiae deletion strains, locus YLR039C, strain RIC1, active compounds read low 0.443 | S. cerevisiae deletion strains, locus YLR262C, strain YPT6, active compounds read low 0.514 | S. cerevisiae deletion strains, locus YLR268W, strain sec22, active compounds read low 0.795 | S. cerevisiae deletion strains, locus YLR330W, strain CHS5, active compounds read low 0.842 | S. cerevisiae deletion strains, locus YLR418C, strain cdc73, active compounds read low 0.612 | S. cerevisiae deletion strains, locus YMR223W, strain ubp8, active compounds read low 0.846 | S. cerevisiae deletion strains, locus YNL233W, strain BNI4, active compounds read low 0.695 | S. cerevisiae deletion strains, locus YNL307C, strain MCK1, active compounds read low 0.591 | S. cerevisiae deletion strains, locus YOL147C, strain pex11, active compounds read low 0.834 | S. cerevisiae deletion strains, locus YOR144C, strain elg1, active compounds read low 0.885 | S. cerevisiae deletion strains, locus YOR184W, strain ser1, active compounds read low 0.708 | S. cerevisiae deletion strains, locus YPR163C, strain tif3, active compounds read low 0.889 | S. cerevisiae deletion strains, strain wtn01, active compounds read low 0.841 | S. cerevisiae strains, strain wild type, active compounds read low 0.879
